Our source for the Potency and activation values is PubChem BioAssay (NCATS).

Where “and” joins values, the source holds several entries; their conditions need not be identical. Identical values can stand only once. Results filed as inconclusive are left out. Unmarked numbers belong to inactive results. Calls of active or inactive are those of the source. Unless noted, the call rests on the fitted dose curve; in most records, active means well fitted curve in the direction sought with a large enough effect; inconclusive means small, poorly fitted or top-dose-only effect, or another doubt; inactive means no such curve, though single readings can be large; an effect the other way counts as inactive or inconclusive.

Assay [1] in a line: Cell Viability - BJ (AID 421; calls by dose curve;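 further: potency means the concentration at half of the fitted maximal effect; cells exposed to compound for 40 hours at 37 °C before readout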). To be noted: BJ fibroblast viability, qHTS. In short, it runs like this: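 Cytotoxicity as drop in intracellular ATP (CellTiter-Glo, 20 min RT) after 40 hr compound exposure of BJ fibroblasts at 37 °C. Titrations scaled between DMSO and 100 uM tamoxifen, Hill-fitted for AC50.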
For orientation: In qHTS, concentration-response curves come from the screen itself.

Assay [2] can be described thus: Cell Viability - Jurkat (AID 426;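 active means dose-dependent loss of cell ATP signal giving a full or clear fitted curve, ranked by lower potency value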;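 further: potency means the concentration at half of the fitted maximal effect; cells exposed to compound for 40 hours at 37 °C before ATP read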). The conditions noted are these: qHTS. In short, it runs like this: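 Cytotoxicity was scored as loss of cellular ATP, measured by luciferase-based luminescence, in Jurkat clone E6-1 cells after 40 h compound treatment; tamoxifen and doxorubicin served as positive controls.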
Assay [3] can be described thus: Cell Viability - HUV-EC-C (AID 542).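 Further: cells exposed to compound for 40 hours; nearly all actives have a fitted effect of over 35% in size.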 Further: potency means the concentration at half of the fitted maximal effect. On activity change, negative = cytotoxicity: on the % scale 0 is the no-effect control and ±100 the full control effect. The conditions noted are these: HUV-EC-C endothelial cell viability, qHTS; series mostly up to 92.2 µM. In short, it runs like this: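 Concentration-dependent ATP loss in HUV-EC-C cells is the measure. Exposure lasts 40 hr at 37 °C; luminescence follows CellTiter-Glo addition, and Hill fits give AC50.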
A short description of assay [4]: Cell Viability - H-4-II-E (AID 543).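 Further: cells exposed to compound for 40 hours; nearly all actives have a fitted effect of over 35% in size.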 Further: potency means the concentration at half of the fitted maximal effect. To be noted: H-4-II-E rat hepatoma viability; series mostly up to 92.2 µM. In outline:
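AC50 from Hill-modelled qHTS concentration-response curves. H-4-II-E rat hepatoma cells in complete medium, 40 hr exposure at 37 °C, viability by CellTiter-Glo ATP luminescence.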

Assay [5] is described as follows: Cell Viability - Mesenchymal (AID 546).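 Further: cells exposed to compound for 40 hours before reading.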 Further: potency means the concentration at half of the fitted maximal effect. The conditions noted are these: mesenchymal cells viability, qHTS; activity change, negative = cytotoxicity: at 91.7 µM (top of the series). In outline: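 In this qHTS cytotoxicity format, glomerulus-derived human mesenchymal kidney cells received compound for 40 hr, then luciferase-based ATP quantitation. Concentration-response data were fitted with the Hill equation.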

Assay [6] in a line: Cellular Toxicity (caspase-3) Jurkat (AID 655).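 Further: cells exposed to compound for 16 h at 37 °C before reading.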 The conditions noted are these: Jurkat caspase-3 activation, luminescence; caspase-3 activation: at 92.2 µM (top of the series), DMSO = 0%, tamoxifen = 100%. In outline: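 Jurkat cells (5000/well) in complete medium were treated with compounds for 16 hr at 37 °C, then Caspase-Glo 3/7 luminescence was read after 20 min at room temperature. Data normalized to DMSO (basal) and 100 uM tamoxifen (100%); AC50 from Hill fit.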

A short description of assay [7]: Cell Viability - LYMP2-001 (AID 921). Further: nearly all actives have a fitted effect of over 70% in size. Further: potency means the concentration at half of the fitted maximal effect. The conditions noted are these: LYMP2-001 lymphoblastoid cell viability; series mostly up to 92.2 µM. In short, it runs like this:
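Human lymphoblastoid cells (Coriell), 2500 per well, were preincubated 5 hr at 37 C, then exposed to compounds in complete medium for 24 hr at 37 C. Cellular ATP was read by CellTiter-Glo luminescence; AC50 from Hill fits of concentration-response data.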

Assay [8] is described as follows: MultiTox-Fluor Cytotoxicity Assay - LYMP1-001 - Live Cells (AID 947). Further: potency means the concentration at half of the fitted maximal effect.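 On activity change, negative = cytotoxicity: 0% = DMSO only and full inhibition = tetraoctylammonium bromide control.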 To be noted: LYMP1-001 lymphoblastoid cells, live-cell protease fluorescence viability; series mostly up to 92.2 µM.
Assay [9] can be described thus: Cell Viability - LYMP1-003 - Assay at 40 hr (AID 964). Further: nearly all actives have a fitted effect of over 60% in size. Further: potency means the concentration at half of the fitted maximal effect. To be noted: LYMP1-003 lymphoblastoid viability; series mostly up to 92.2 µM. In outline:
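Acute toxicity is scored as a concentration-dependent loss of intracellular ATP in LYMP1-003 cells (2500/well, complete medium) after 40 hr at 37 C, measured by CellTiter-Glo luminescence; AC50 values derive from standard Hill modelling.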

Assay [10] in a line: Cell Viability - LYMP2-011 (AID 969). Further: nearly all actives have a fitted effect of over 60% in size. Further: potency means the concentration at half of the fitted maximal effect. The conditions noted are these: LYMP2-011 lymphoblastoid cells viability; series mostly up to 92.2 µM. In outline:
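Cells seeded at 2500 per well rest 5 hr before compound addition, then incubate 24 hr at 37 C. CellTiter-Glo reagent is added for 30 min at room temperature before luminescence detection.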

Assay [11] can be described thus: Cell Viability - LYMP2-013 (AID 970). Further: nearly all actives have a fitted effect of over 55% in size. Further: potency means the concentration at half of the fitted maximal effect. The conditions noted are these: LYMP2-013 lymphoblastoid cells viability; series mostly up to 92.2 µM. In outline: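 In complete culture medium, human lymphoblastoid cells were dosed for 24 hr at 37 C, with tetraoctylammonium bromide (6.4pM to 92 uM) as positive control. Viability reflects luciferase-based ATP signal; AC50 derived from concentration-response curves.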

Assay [12] is described as follows: Cell Viability - LYMP2-015 (AID 971). Further: nearly all actives have a fitted effect of over 55% in size. Further: potency means the concentration at half of the fitted maximal effect. To be noted: LYMP2-015 lymphoblastoid cell viability; series mostly up to 92.2 µM. In outline: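 AC50 values reflect Hill-model fits of ATP-based luminescence (CellTiter-Glo) from a human lymphoblastoid line, 2500 cells/well, treated 24 hr at 37 C.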
Assay [13] is described as follows: Cell Viability - LYMP2-017 (AID 972). Further: nearly all actives have a fitted effect of over 55% in size. Further: potency means the concentration at half of the fitted maximal effect. On activity change, negative = cytotoxicity: on the % scale 0 is the no-effect control and ±100 the full control effect. To be noted: LYMP2-017 lymphoblastoid cell viability; series mostly up to 92.2 µM. In outline:
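In this qHTS format, lymphoblastoid cells in complete medium receive test compound for a day at 37 C before ATP content is quantified by luciferase luminescence. Reported AC50 figures come from standard Hill-equation curve fitting.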

Assay [14] can be described thus: Cell Viability - LYMP2-025 (AID 976). Further: potency means the concentration at half of the fitted maximal effect.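 On activity change, negative = cytotoxicity: plate controls were DMSO only for no effect and tetraoctylammonium bromide control for full effect.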 To be noted: LYMP2-025 lymphoblastoid cell viability; series mostly up to 92.2 µM. In outline:
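Luminescent ATP readout after 24 hr treatment of a human lymphoblastoid line (LYMP2-025, 2500 cells/well, 37 C). Reagent developed 30 min at room temperature; AC50 fitted with the Hill equation.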

A short description of assay [15]: Cell Viability - LYMP2-007 (AID 979).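 Further: cells exposed to compound for 24 h before reading; nearly all actives have a fitted effect of over 60% in size.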 Further: potency means the concentration at half of the fitted maximal effect.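 On activity change, negative = cytotoxicity: 0% = DMSO only and the negative end = 92 µM tetraoctylammonium bromide.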 To be noted: LYMP2-007 lymphoblastoid cell viability; series mostly up to 92.2 µM. In short, it runs like this: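 Measured via luciferase-based ATP quantitation: lymphoblastoid cells, 24 hr compound exposure at 37 C, AC50 from Hill fits.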
The nature of assay [16]: Cell Viability - LYMP2-008 (AID 980). Further: nearly all actives have a fitted effect of over 60% in size. Further: potency means the concentration at half of the fitted maximal effect. On activity change, negative = cytotoxicity: on the % scale 0 is the no-effect control and ±100 the full control effect. The conditions noted are these: LYMP2-008 lymphoblastoid cell viability, qHTS; series mostly up to 92.2 µM. In short, it runs like this:
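Measured: ATP-dependent luminescence, proportional to viable cell number, in human lymphoblastoid cells treated 24 hr with compound in complete culture medium. Values are AC50s from Hill-equation modelling of qHTS titrations.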

Assay [17] can be described thus: Cell Viability - LYMP2-014 (AID 983). Further: nearly all actives have a fitted effect of over 50% in size. Further: potency means the concentration at half of the fitted maximal effect.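 On activity change, negative = cytotoxicity: plate controls were DMSO only for no effect and 92 µM tetraoctylammonium bromide for full effect.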 The conditions noted are these: LYMP2-014 lymphoblastoid cells, viability qHTS; series mostly up to 92.2 µM. In outline:
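Quantitative HTS in lymphoblastoid cells: 24 hr compound exposure, then CellTiter-Glo ATP luminescence. Positive control was tetraoctylammonium bromide, 6.4pM to 92 uM.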

Assay [18] in a line: Cell Viability - LYMP1-002 - Assay at 40 hr (AID 994). Further: nearly all actives have a fitted effect of over 60% in size. Further: potency means the concentration at half of the fitted maximal effect. To be noted: LYMP1-002 lymphoblastoid cell viability; series mostly up to 92.2 µM. In short, it runs like this: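 Concentration-dependent ATP loss after 40 hr treatment at 37 C defined toxicity; AC50 values were obtained by fitting the standard Hill equation.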
Assay [19] is described as follows: qHTS assay for environmental chemicals that activate the Aryl hydrocarbon Receptor (AhR) signaling pathway (AID 651777). Further: % of control where 0% means no effect; nearly all actives have a fitted effect of over 15% in size. To be noted: 1A2-DRE human hepatoma cells, luciferase, 24 h; activation: hits give high values. In outline: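 Luminescence (One-Glo, 30 min, room temperature) reports AhR-driven luciferase in stably transfected human hepatoma cells bearing DRE and CYP1A2 promoter. Cells (1,200/well) were treated with compound for 24 hr at 37 C in qHTS format.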

Assay [20] is described as follows: MultiTox-Fluor Cytotoxicity Assay - LYMP1-001 - Dead Cells (AID 946). Further: potency means the concentration at half of the fitted maximal effect. To be noted: LYMP1-001 lymphoblastoid cells, dead-cell protease fluorescence; series mostly up to 92.2 µM. In short, it runs like this: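 Cytotoxicity as increased dead-cell protease fluorescence (bis-AAF-R110, 485/520 nm), read 60 min after MultiTox-Fluor reagent. Human lymphoblastoid line exposed 16 h; Hill-fitted AC50, with DMSO as 0% and 15 uM tetraoctylammonium bromide as 100%.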

`CCC(C)Nc1ccc(NC(C)CC)cc1` (stereo not given): the Potency in assay [1] was 14 µM (active); in assay [2], 3.09 µM (active); in [3] it was 10 µM (active); in assay [4], 6.31 µM (active); in assay [5] it was 12.6 µM (active); in [7], 5.01 µM (active). Besides, the Potency in [8] is 12.6 µM (active); in [9], 10 µM (active); in assay [10] it was 6.31 µM (active); in [11] it was 6.31 µM (active); in assay [12] it was 3.98 µM (active); in assay [13], 3.98 µM (active). The Potency in assay [14] was 7.94 µM (active); in assay [15] it was 5.01 µM (active); in assay [16] it was 3.98 µM (active); in assay [17], 5.01 µM (active); in assay [18], 15.8 µM (active). The Potency entry in assay [6] was “inactive”. In addition, the activation in assay [19] is -3.51%.

For the molecule `Cc1cc(O)c(C(C)(C)C)cc1Sc1cc(C(C)(C)C)c(O)cc1C`, the Potency is 43.8 µM (active) in [1]; 16.3 µM (active) in [2]; 39.8 µM (active) in assay [3]; 25.1 µM (active) in assay [4]; 15.8 µM (active) in assay [5]; 39.8 µM (active) in [7]. Besides, the Potency is 31.6 µM (active) in assay [20]; 31.6 µM (active) in assay [8]; 39.8 µM (active) in assay [9]; 39.8 µM (active) in assay [10]; 31.6 µM (active) in assay [11]; 39.8 µM (active) in assay [12]. The Potency in assay [13] was 50.1 µM (active); in [14] it was 39.8 µM (active); in [15] it was 31.6 µM (active); in assay [16], 31.6 µM (active); in assay [17] it was 39.8 µM (active); in assay [18], 39.8 µM (active). In addition, the activation in assay [19] was -3.69% and -11.4%.

Take `CCCCCC/C(C=O)=C\c1ccccc1`: the Potency in assay [1] and in assay [2] was greater than 92 µM throughout. Besides, the Potency entry in assay [3], in assay [4], in [5], in assay [6], in assay [7] and in assay [20] was “inactive” throughout. For the same molecule, the Potency entry in [8], in assay [9], in [10], in assay [11], in assay [12] and in assay [13] was “inactive” in each case. The Potency result in assay [14], in [15], in assay [16], in assay [17] and in [18] was “inactive” each time. Also, in assay [19], the activation is -0.354%.

For the molecule `CO[C@H]1/C=C/O[C@@]2(C)Oc3c(C)c(O)c4c(O)c(c5c(c4c3C2=O)NC2(CCN(CC(C)C)CC2)N=5)=NC(=O)/C(C)=C\C=C\[C@H](C)[C@H](O)[C@@H](C)[C@@H](O)[C@@H](C)[C@H](OC(C)=O)[C@@H]1C`, in assay [1], the Potency was greater than 92 µM. Also, the Potency result in assay [6], in assay [8], in assay [14], in assay [15], in assay [16] and in assay [17] was “inactive” throughout. The activation in assay [19] was -1.73%.

As to `O=C(OCC(COC(=O)c1ccccc1)(COC(=O)c1ccccc1)COC(=O)c1ccccc1)c1ccccc1`, the Potency in assay [1] and in assay [2] was greater than 92 µM throughout. In addition, the Potency result in [3], in [4], in [5], in [6], in assay [7] and in [20] was “inactive” in each case. Moreover, the Potency entry in assay [8], in assay [9], in [10], in [11], in assay [12] and in assay [13] was “inactive” in each case. The Potency entry in assay [14], in assay [15], in assay [16], in assay [17] and in assay [18] was “inactive” each time. Moreover, the activation in assay [19] was -0.471%.

For `Cc1ccc(S(=O)(=O)Oc2ccc(N=Nc3ccc(-c4ccc(N=Nc5c(O)ccc6cc(S(=O)(=O)O)cc(S(=O)(=O)O)c56)c(C)c4)cc3C)cc2)cc1`, the Potency was 25.1 µM (active) in [3] and 31.6 µM (active) in [5]. For the same molecule, the Potency result in [6] and in assay [20] was “inactive” throughout. The activation in [19] is -2.33%.

For the molecule `Cc1cc(Nc2ccc(O)cc2)ccc1N`, the Potency in assay [2] is 7.82 µM (active); in [4], 39.8 µM (active); in assay [7], 31.6 µM (active); in assay [10], 50.1 µM (active); in assay [11] it was 50.1 µM (active); in assay [12], 39.8 µM (active). Moreover, the Potency in [13] was 39.8 µM (active); in assay [14], 50.1 µM (active); in [15], 31.6 µM (active); in [16], 50.1 µM (active); in assay [17], 50.1 µM (active). Also, the Potency result in assay [20], in [8] and in [18] was “inactive” in each case.

As for `CN(C)c1ccc(C2(c3ccc(N(C)C)cc3)OC(=O)c3cc(N(C)C)ccc32)cc1`, the Potency in assay [1] and in [2] was greater than 92 µM in each case. In addition, the Potency result in assay [3], in assay [4], in assay [5], in [6], in [7] and in [20] was “inactive” in each case. The Potency result in assay [8], in [9], in assay [10], in assay [11], in assay [12] and in assay [13] was “inactive” each time. In addition, the Potency result in assay [14], in assay [15], in assay [16], in [17] and in [18] was “inactive” in each case. In addition, the activation in [19] is -0.148%.
